PubChem BioAssay (NCI)
Where “and” joins values, the source holds several entries; their conditions need not be identical. Equal entries are not always repeated. The panel holds about 83,000 compounds, 20% with a hit somewhere; the sample as a whole holds those more often.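 Growth was measured after 48 h exposure to one concentration of compound in 96-well plates. Values under 10 count as active.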 Calls of active or inactive are those of the source.

What was measured:
Assay in all cases: NCI-60 one-dose screen, 48 h (100 = growth as untreated, 0 = no growth, -100 = all killed)
Settings in all cases: 10 µM unless noted
DU-145 prostate = tested on: DU-145 prostate
K-562 leukemia = tested on: K-562 leukemia
MALME-3M melanoma = tested on: MALME-3M melanoma
MDA-MB-231 breast = tested on: MDA-MB-231 breast
RXF 393 renal = tested on: RXF 393 renal
SF-268 CNS = tested on: SF-268 CNS
SF-295 CNS = tested on: SF-295 CNS
SF-539 CNS = tested on: SF-539 CNS
UACC-257 melanoma = tested on: UACC-257 melanoma
M14 melanoma = tested on: M14 melanoma
HCT-15 colon = tested on: HCT-15 colon
HT29 colon = tested on: HT29 colon
SNB-75 CNS = tested on: SNB-75 CNS
SNB-19 CNS = tested on: SNB-19 CNS
U251 CNS = tested on: U251 CNS
PC-3 prostate = tested on: PC-3 prostate
UACC-62 melanoma = tested on: UACC-62 melanoma
LOX IMVI melanoma = tested on: LOX IMVI melanoma
SK-MEL-28 melanoma = tested on: SK-MEL-28 melanoma
SK-MEL-5 melanoma = tested on: SK-MEL-5 melanoma

SMILES	growth (DU-145 prostate)	growth (K-562 leukemia)	growth (MALME-3M melanoma)	growth (MDA-MB-231 breast)	growth (RXF 393 renal)	growth (SF-268 CNS)	growth (SF-295 CNS)	growth (SF-539 CNS)	growth (UACC-257 melanoma)	growth (M14 melanoma)	growth (HCT-15 colon)	growth (HT29 colon)	growth (SNB-75 CNS)	growth (SNB-19 CNS)	growth (U251 CNS)	growth (PC-3 prostate)	growth (UACC-62 melanoma)	growth (LOX IMVI melanoma)	growth (SK-MEL-28 melanoma)	growth (SK-MEL-5 melanoma)
CCC(C)C1(C2CCCC2)NC(=O)NC1=O (stereo not given)	121% (inactive)	99.3% (inactive)	114% (inactive)	101% (inactive) and 94.3% (inactive)	106% (inactive) and 127% (inactive)	103% (inactive) and 107% (inactive)	117% (inactive) and 93.9% (inactive)	104% (inactive) and 96.6% (inactive)	94.9% (inactive) and 101% (inactive)	98.4% (inactive) and 106% (inactive)	107% (inactive) and 102% (inactive)	97.3% (inactive) and 108% (inactive)	94.5% (inactive) and 103% (inactive)	98.8% (inactive) and 99.7% (inactive)	105% (inactive) and 108% (inactive)	102% (inactive) and 95.2% (inactive)	95.5% (inactive) and 96.8% (inactive)	92.2% (inactive)	109% (inactive) and 108% (inactive)	–
O=C(Oc1cccc(OC(=O)c2ccccc2)c1)c1ccccc1	111% (inactive) and 105% (inactive)	79.3% (inactive) and 88.5% (inactive)	119% (inactive) and 110% (inactive)	96.2% (inactive) and 107% (inactive)	121% (inactive)	92% (inactive) and 94.7% (inactive)	103% (inactive) and 99% (inactive)	96.8% (inactive) and 96.1% (inactive)	111% (inactive)	116% (inactive) and 99.4% (inactive)	73% (inactive) and 102% (inactive)	79.9% (inactive) and 102% (inactive)	–	111% (inactive) and 98.9% (inactive)	80.4% (inactive) and 101% (inactive)	9.09% (active) and 91.8% (inactive)	96.1% (inactive) and 100% (inactive)	78.3% (inactive) and 87.9% (inactive)	115% (inactive) and 100% (inactive)	101% (inactive) and 94.8% (inactive)
CC(=O)Nc1cccc2c1CCCC2	107% (inactive) and 101% (inactive)	109% (inactive) and 110% (inactive)	103% (inactive) and 95.5% (inactive)	115% (inactive) and 110% (inactive)	101% (inactive)	95.6% (inactive) and 103% (inactive)	94.9% (inactive) and 100% (inactive)	107% (inactive) and 97.8% (inactive)	67.1% (inactive) and 102% (inactive)	94.5% (inactive) and 101% (inactive)	92.8% (inactive) and 96.5% (inactive)	92.8% (inactive) and 85.6% (inactive)	–	103% (inactive) and 104% (inactive)	97.7% (inactive) and 95.7% (inactive)	87.8% (inactive) and 90.2% (inactive)	107% (inactive) and 102% (inactive)	97.1% (inactive) and 93.6% (inactive)	104% (inactive) and 107% (inactive)	100% (inactive)
O[C@H](c1cc(C(F)(F)F)nc2c(C(F)(F)F)cccc12)[C@@H]1CCCCN1	67% (inactive) and 70.2% (inactive)	8.6% (active) and 11.9% (inactive)	89.6% (inactive) and 82.2% (inactive)	15.1% (inactive) and 17.7% (inactive)	44% (inactive) and 43.3% (inactive)	57.9% (inactive) and 56.6% (inactive)	93.6% (inactive)	81.1% (inactive) and 75.6% (inactive)	58.1% (inactive) and 75.4% (inactive)	67.2% (inactive) and 71.8% (inactive)	70.8% (inactive) and 82.5% (inactive)	47.5% (inactive)	–	60.1% (inactive) and 65.9% (inactive)	42.6% (inactive) and 45.9% (inactive)	42.7% (inactive) and 45% (inactive)	70.5% (inactive) and 67.8% (inactive)	11.6% (inactive) and 7.96% (active)	94.4% (inactive) and 88.8% (inactive)	84.9% (inactive) and 74.2% (inactive)
COc1ccc(Cn2c(NCCN=C(N)N)nc(=O)n(Cc3ccc(F)cc3)c2=O)cc1	104% (inactive) and 115% (inactive)	89.6% (inactive) and 94% (inactive)	91.7% (inactive) and 91.1% (inactive)	107% (inactive) and 103% (inactive)	95.5% (inactive) and 109% (inactive)	61.8% (inactive) and 52.5% (inactive)	102% (inactive)	102% (inactive) and 89.7% (inactive)	89.4% (inactive) and 101% (inactive)	97.9% (inactive) and 100% (inactive)	103% (inactive) and 106% (inactive)	101% (inactive) and 100% (inactive)	–	77.6% (inactive) and 78.7% (inactive)	81.7% (inactive)	83% (inactive) and 87.1% (inactive)	112% (inactive) and 98.4% (inactive)	96.2% (inactive)	103% (inactive) and 97.9% (inactive)	98.7% (inactive) and 99.9% (inactive)
N/C(=N\N=C\c1ccc2c(c1)OCO2)N/N=C\c1ccc2c(c1)OCO2	110% (inactive) and 83.9% (inactive)	90.1% (inactive)	92.7% (inactive)	107% (inactive) and 90.4% (inactive)	110% (inactive)	101% (inactive) and 76.2% (inactive)	114% (inactive) and 121% (inactive)	109% (inactive) and 113% (inactive)	110% (inactive) and 97% (inactive)	100% (inactive) and 59.7% (inactive)	103% (inactive) and 93.7% (inactive)	88.4% (inactive) and 13% (inactive)	113% (inactive) and 135% (inactive)	108% (inactive) and 92.1% (inactive)	99.4% (inactive) and 84.6% (inactive)	103% (inactive) and 89.6% (inactive)	112% (inactive) and 90.7% (inactive)	–	112% (inactive) and 45.6% (inactive)	112% (inactive)
N#C/C(=C/c1c(O)ccc2ccccc12)C(N)=O	104% (inactive)	97.4% (inactive)	99.4% (inactive)	86.4% (inactive)	98.3% (inactive)	95.4% (inactive)	91.2% (inactive)	102% (inactive)	106% (inactive)	94.5% (inactive)	100% (inactive)	–	–	109% (inactive)	–	94% (inactive)	104% (inactive)	55.9% (inactive)	110% (inactive)	94.1% (inactive)
CN(C)c1ccc2nc3ccc(N)cc3[n+](-c3ccccc3)c2c1	46.7% (inactive) and 2.32% (active)	9.29% (active) and 18.5% (inactive)	4.82% (active) and -9.23% (active)	51.6% (inactive) and 15.7% (inactive)	65.6% (inactive) and 73.1% (inactive)	30.3% (inactive) and 7.92% (active)	29% (inactive) and -39.8% (active)	19.8% (inactive) and -29.8% (active)	-12.2% (active) and -21% (active)	–	90.7% (inactive) and 18.7% (inactive)	32.5% (inactive) and 24.4% (inactive)	18.6% (inactive) and 52.4% (inactive)	12.3% (inactive) and 21.1% (inactive)	16% (inactive) and 3.13% (active)	22.2% (inactive) and 7.58% (active)	17% (inactive) and 13.4% (inactive)	28% (inactive) and 6.03% (active)	37.6% (inactive) and 30.9% (inactive)	-5.68% (active) and -77.7% (active)
